Pf apPOL inh: Pf-apPOL inhibitors, biochemical, fluorescence | Recombinant Pf-apPOL, molecular beacon fluorescence, 1.5 h | inhibition, % at 10 µM | 210,000 compounds, 0.25% hits | AID 1794808, 2022
mHTT-CaM PPI inh: mutant huntingtin-calmodulin interaction inhibitors – biochemical, AlphaScreen, primary screen. inhibition, % at 15 µM. AlphaScreen His-mHTT/GST-CaM binding, luminescence. 190,000 compounds, 3.6% hits. P42858;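 also: 0% = both proteins with DMSO and 100% = one protein alone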
* marks the source's active call; other numbers are inactive results; i = inactive; · = no result shown. The sample as a whole holds a higher share of hits than the screen did. Rule as the data show it: active = inhibition above about 50%; inactive = the rest.

SMILES	Pf apPOL inh	mHTT-CaM PPI inh
COCCN(Cc1ccsc1)C(=O)c1nc2ccccc2s1	-8.7	-29.4
CC(C)C(=O)N1CCN(c2nc3c(s2)CC(C(=O)NCc2cccnc2)CC3)CC1 (stereo unspecified)	-3.8	9.3
CNC(=O)N1CCCC(c2cccc(C(=O)N3CCN(c4cccc(C)c4)CC3)c2)C1 (stereo unspecified)	-3.2	29.6
CC1CC(O)(C#CCN(C)c2ccccc2)C(C)CN1C (stereo unspecified)	-6.2	2.0
Cc1ccc[n+](C2C(c3ccc([N+](=O)[O-])cc3)C(C#N)=C(S)NC2(O)C2CC2)c1 (stereo unspecified)	-0.8	84.0*
COc1ccc(N2CCN3c4ccccc4CC(C(=O)N4CCOCC4)C3C2)cc1 (stereo unspecified)	-2.0	56.2*
O=S(=O)(Nc1c(F)c(F)c(F)c(F)c1F)c1ccccc1	-12.6	8.6
C[C@H](c1ccccc1)N1C[C@H](COCc2ccccc2)Oc2cc(N3CC[C@H](N(C)C)C3)ccc2S1(=O)=O	-5.0	-10.8
O=C(CSc1ccc(-c2ccccn2)nn1)Nc1ccc(F)c(F)c1	-5.8	99.4*
O=C(NC(Nc1ccccc1)C(Cl)(Cl)Cl)c1cccc(Cl)c1 (stereo unspecified)	-1.2	23.0
CCc1cc2c(=O)c(-c3ccc4c(c3)OCCO4)c(C)oc2cc1OCC(=O)OC	54.8*	6.1
CCOc1ccc(NC(=O)c2cc(I)ccc2Cl)cc1	-1.0	-5.0
O=C(C1CCCCC1)N1CCN(c2nc(CN3CCCCCC3)cs2)CC1	33.5	96.2*
CCCn1cnnc1C1CCN(C(=O)Cc2c[nH]c3ccccc23)CC1	1.7	13.1
COc1cccc2cc(C(=O)NCCC3CCCCN3S(=O)(=O)c3cccs3)oc12 (stereo unspecified)	-5.6	3.1
Cc1ccc(C2Oc3ccccc3C3=C2C(c2ccc(F)cc2)n2ncnc2N3)cc1 (stereo unspecified)	2.0	3.0
O=C1c2ccccc2-c2c1cccc2C(=O)N1CCOCC1	2.8	-2.0
O=C(C=Cc1ccc2c(c1)OCO2)c1ccccn1	26.0	5.6
O=C1N(c2ccccc2)C(c2ccccc2)N2CCCN12 (stereo unspecified)	1.2	0.0
CC1CCN(C(=O)c2ccc3c(c2)CC(=O)N3Cc2cccc(F)c2)CC1	-2.2	56.6*
COc1cccc(C2CC(c3ccccc3Cl)Nc3nc(N)nn32)c1 (stereo unspecified)	-2.8	29.7
COc1ccc(-n2nc3c(c2NC(=O)C2CCCC2)CS(=O)(=O)C3)cc1	3.7	4.0
COc1ccc(NS(=O)(=O)C2CCS(=O)(=O)C2)cc1 (stereo unspecified)	99.8*	5.0
O=C(c1ccsc1)N1CCCN(c2cc(-c3ccc4c(c3)OCO4)[nH]n2)CC1	3.8	6.9
CCNC(=O)C1=CCN(C(=O)c2ccccc2C)CC1	-0.8	3.9
SMILES	Pf apPOL inh	mHTT-CaM PPI inh
O=[N+]([O-])c1cc(F)c(N2CCOCC2)cc1N1CCOCC1	-7.2	3.8
Cc1nc2c(C(=O)NCc3ccccc3)c[nH]n2c(=O)c1Cc1ccccc1Cl	-2.1	40.0
Cc1ccc(O)c(-c2cc(-c3cccs3)[nH]n2)c1	3.4	56.0*
O=C1c2[nH]nc(-c3ccccc3)c2C(c2ccccc2)N1c1ccccc1 (stereo unspecified)	-9.1	37.0
Cc1ccc(-c2nc(C3CCN(S(=O)(=O)c4ccc(Cl)s4)CC3)no2)cc1	-2.1	2.4
COCc1ccc(-c2c(-c3ccccc3OC)sc3ccccc23)cc1	-2.6	-38.1
CC(=O)c1c(-c2ccccc2)c2cc([N+](=O)[O-])ccc2n1C	-1.2	4.9
Cc1ccccc1N1C(=O)c2ccc(Oc3ccc([N+](=O)[O-])cc3[N+](=O)[O-])cc2C1=O	44.7	23.0
Cc1cc(O)c(C(C)(C)C)cc1S(=O)c1cc(C(C)(C)C)c(O)cc1C	·	68.0*
O=C(Nc1ccc(F)c(Cl)c1)c1cc(S(=O)(=O)NCCc2ccccc2)ccc1F	-6.2	76.0*
NS(=O)(=O)c1ccc(-n2cccc2/C=N/n2cnnc2)cc1	·	i
COc1ccccc1NC1=CC(=NS(=O)(=O)c2ccc(F)cc2)c2ccccc2C1=O	1.5	94.0*
C=CCN1C(=O)/C(=C/c2cccs2)SC1=Nc1ccccc1	-3.3	5.0
O=[N+]([O-])c1ccc(N2CCCC2)cc1Sc1cccc2cccnc12	-1.9	101.0*
Cc1ccc(-c2cc(-c3ccccc3Cl)[nH]n2)c(O)c1	-3.3	65.4*
O=C(NCCc1ccccc1)C1CCN(c2nccn3nc(-c4ccc(F)cc4)cc23)CC1	1.2	-0.2
CCn1c(/C=C/c2ccccc2Cl)nc2ccccc2c1=O	-7.7	-1.2
c1ccc(Cn2cnnc2C2CCCN(Cc3ccccn3)C2)cc1 (stereo unspecified)	-26.5	93.5*
Nc1ccc(-c2nc3ccc(-c4nc5ccc(N)cc5[nH]4)cc3[nH]2)cc1	4.7	51.0*
CCc1cc(-c2[nH]ncc2-c2cnn(-c3ccccc3)c2)c(O)cc1O	-3.3	93.7*
COc1ccc(C(=O)NC(c2ccccc2)c2ccccc2)cc1OC	-5.7	-3.4

Screening results as filed in PubChem.
